Sampled rows, rich in hits. Any-hit rate of the full collection: about 1.9%.
TNF necrop inh = blocks TNF-alpha induced death of Jurkat FADD-/- cells; Jurkat FADD-/- TNF necroptosis rescue, ATP luminescence, 24 h; 0 = TNF only, 100 = no-TNF cells; activation (protection from cell death), % at 10 µM; actives 0.068% (n = 220,000);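 active = activation, meaning protection from cell death, of at least 50% relative to plate controls; inactive = activation below 50%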;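 note: necroptosis triggered by 40 ng/mL TNF-alpha added together with compound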
Hsp70 act = transcriptional activators of Hsp70. HeLa Hsp70 promoter luciferase reporter, luminescence; scaled: vehicle 0, proteasome-inhibitor control 100%. actives 0.04% (n = 200,000). AID 1203. activation, % at 10 µM;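 active = activation above the mean across all tested compounds plus 3 SD, cutoff set per campaign, cut at about 5.5% in these data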;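 note: 100% = MG132 at 30 µM as the positive control and 0% = DMSO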
zVAD death inh = blocks zVAD induced death of L929 cells; AID 1377; L929 zVAD necroptosis rescue, ATP luminescence, 24 h; with zVAD 60 µM; viability rescue, % at 10 µM; actives 0.38% (n = 220,000);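 active = activation, scaled between plate controls, above about 75%, limit read from the data; inactive = activation under that limit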;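 note: 0% = zVAD with DMSO and 100% = DMSO alone without zVAD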
HSF-1 act = increases HSF-1 driven luciferase reporter signal; AID 504408; NIH3T3-HGL HSF-1 luciferase reporter, MG132, 8 h; 100% = twice DMSO control signal; activation, % at 9 µM; actives 1.7% (n = 300,000);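 active = mean replicate activation of at least 50% with a set share of replicates each reaching 50%; inconclusive = only one of those two conditions met; inactive = mean below 50% and too few replicates reaching it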;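 note: 0% = median of the neutral control wells and 100% = twice that signal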
* hit, by the source's call; ? = inconclusive; . = no result given.

SMILES	TNF necrop inh	Hsp70 act	zVAD death inh	HSF-1 act
COc1ccc(NC(=O)Nc2cnccn2)cc1	1	.	2	1
COc1cccc(-n2c(SCC(=O)N3CCCC3)nc3c([nH]c4ccccc43)c2=O)c1	-1	0	0	.
COc1ccc2nc3sc(C(=O)NCc4cccs4)c(N)c3cc2c1	2	0	8	55*
Cn1c(CS(=O)Cc2c(Cl)cccc2Cl)nnc1SCc1ccc(Cl)cc1 (centres undefined)	-6	0	0	61*
Cc1c(Cl)c(C(=O)NNC(=S)Nc2ccc(F)cc2)nn1C	-1	0	49	59*
O=C(Nc1nnc(-c2ccccc2F)s1)C1CCN(S(=O)(=O)c2ccc(Cl)cc2)CC1	2	0	0	.
COc1ccc(NC(=O)Nc2cc(C)cc(C)c2)cn1	4	.	5	11
CCCNC(=O)COc1coc(CN2CCN(c3ccc(F)cc3)CC2)cc1=O	.	.	.	-36
Cc1noc(C)c1C(=O)N(C)CC(=O)Nc1ccc(F)c(F)c1F	.	.	.	-2
CC(=O)c1cccc2c(O)c(C3=Nc4ccccc4C3=O)[nH]c12	-11	0	0	62*
COCCCC1CCN(C(=O)c2cc(COc3cc(C)ccc3C)on2)CC1	.	.	.	54*
CC1CCN(CCc2nc3cc(NC(=O)Nc4ccccc4)ccc3n2C)CC1	0	0	6	177*
Cc1cc2c(cc1C)CN(c1ccccc1)C2	-2	.	0	56*
CCN(CC)C(=O)Sc1cccc2cccnc12	-4	0	0	2
CCCCOC(=O)CSc1nnc(-c2ccc(Cl)cc2Cl)o1	0	0	1	-14
CCC(CC)COC(=O)C1=C(C)NC(=O)NC1c1cc(OC)ccc1OC (centres undefined)	.	.	.	70*
COc1cccc(-c2c(C#N)c(N)nc3c2c(C)nn3-c2ccccc2)c1O	.	.	.	63*
CC(=O)N1N=C(c2ccc(C)cc2)CC1c1ccc2c(c1)OCO2 (centres undefined)	7	.	0	43
CCC(=O)OCCNc1cc(Sc2nccn2C)c2nonc2c1[N+](=O)[O-]	-15	0	-1	437*
N#C/C(=C/c1ccccc1[N+](=O)[O-])c1nc(C2CC2)cs1	-1	0	0	101*
COc1coc(C(O)CN)cc1=O (centres undefined)	1	0	.	17
CCOc1ccc2nc(N3CCCCCC3)sc2c1	2	0	7	72*
CC(NS(=O)(=O)c1ccc2c(c1)c(=O)n(C)c(=O)n2C)C(=O)NC1CCCCC1 (centres undefined)	.	.	.	-19
CCN(CC)S(=O)(=O)c1ccc(N2CCOCC2)c(NC(=O)c2cc3ccccc3oc2=O)c1	.	.	.	69*
O=C(NC1=NCCS1)C1CC(=O)N(c2ccccc2)C1 (centres undefined)	0	0	0	0
SMILES	TNF necrop inh	Hsp70 act	zVAD death inh	HSF-1 act
Cc1ccc(N=CC2=C(O)CC(c3ccco3)CC2=O)cc1 (centres undefined)	-1	0	0	72*
Cc1cc(Cl)ccc1C(=O)C1CCCN(C(=O)c2cnsn2)C1 (centres undefined)	1	0	0	51*
CCOC(=O)C1=C(COC(=O)c2cc(Br)c(Br)s2)NC(=O)NC1C (centres undefined)	.	.	.	-4
Oc1cnc2ccccc2c1CN1CCOCC1	1	0	0	5
O=C1S/C(=C/c2ccc(N3CCOCC3)o2)C(=O)N1Cc1c(F)cccc1Cl	-6	0	0	102*
O=C(Oc1ccccc1/C=C\C(=O)c1cc2ccccc2o1)c1ccccc1	-2	0	0	366*
CC(C)(C)c1ccc(/C=C(\c2nc3ccccc3[nH]2)S(=O)(=O)c2ccccc2)cc1	.	.	.	57*
O=[N+]([O-])c1ccc(Nc2ccc(Cl)cc2)nc1	81*	0	56	22
CC1(C)C(=O)Nc2ccccc2N1C(=O)Cn1ncc(Cl)c(Cl)c1=O	-33	.	5	54*
O=C(c1cc(S(=O)(=O)N2CCOCC2)ccc1F)N(CCc1ccccc1)Cc1ccccc1	.	.	.	23
CCSc1ncc(CO)c(N)n1	0	.	0	-6
Cc1cc(C)n2nc(/C(C#N)=C/c3ccccn3)c(C#N)c2n1	-6	0	5	99*
Cc1ccc(-n2nc(C)c(C(=O)O)n2)c(C)c1	0	0	0	-4
COc1cc(NC(=O)C2CC(c3c(F)cccc3Cl)=NO2)cc(OC)c1OC (centres undefined)	.	.	.	-6
COC(=O)CCCC(=O)NC1CCCc2c1cnn2-c1ccc(F)cc1F (centres undefined)	.	.	.	-3
Fc1ccc(NC(=S)N2CCCC(c3ccccc3)=N2)cc1	1	.	0	6
O=C(CN1CCN(Cc2ccc(Cl)cc2)CC1)N1CCc2ccccc21	.	.	.	0
COc1cc(N/N=C/c2ccc(N(C)C)cc2)ncn1	0	0	69	21
Cc1nn(C)cc1C(=O)/C=C/c1ccc([N+](=O)[O-])cc1	-7	0	2	61*
COc1ccc(CNC(=O)Oc2ccccc2)cc1Cl	2	0	0	94*
CCC(C)n1c(SCC(=O)NC(=O)Nc2ccc3c(c2)OCCO3)nc2ccccc2c1=O (centres undefined)	2	0	2	54*
O=C(COC(=O)/C=C/C(=O)OCC(=O)Nc1ccccc1F)Nc1ccccc1F	-21	.	0	66*
Cc1ccc(OCc2cc(C(=O)N(C)Cc3cnn(-c4ccccc4C)c3)no2)cn1	.	.	.	18
Cc1cc(O)c(C(C)C)cc1N=Nc1ccccc1C(=O)O	-4	.	2	-10
Clc1cccc(OCc2nnc(-c3ccccc3Br)o2)c1	.	.	.	29
SMILES	TNF necrop inh	Hsp70 act	zVAD death inh	HSF-1 act
COc1cccc2c1Oc1ncccc1N(C(=O)CCC(=O)NCc1cccc(C)c1)C2	.	.	.	5
Cc1nc2ccc(N)cc2c(=O)n1Cc1ccc(Cl)cc1	-4	0	0	4
N#Cc1ccc(/C=N/NC(=O)c2cc(-c3cccs3)nc3ccccc23)cc1	-1	0	0	60*
COc1cccc(NC(=O)CN(C)C(=O)/C=C/c2ccc3ccccc3n2)c1	.	.	.	28
Cc1ccc(-c2cc(NC(=O)CCl)n(-c3ccccc3)n2)cc1	-27	0	19	65*
COc1ccccc1C(=O)COC(=O)CNS(=O)(=O)c1ccc(C)c(C)c1	.	.	.	4
N/C(=N\OC(=O)COc1cc(Cl)c(Cl)cc1Cl)c1ccccn1	0	0	2	93*
CCS(=O)(=O)NCCc1cc2ccc(C)cc2[nH]c1=O	1	0	0	-22
COC(C(=O)Nc1ccc(S(=O)(=O)N2CCCCC2)cc1)c1ccccc1 (centres undefined)	60*	0	0	-1
C=CCn1c(SCc2c(C)noc2C)nc2sc(C)c(C)c2c1=O	-8	0	0	119*
Cc1ccc(Nc2cc(-n3cccn3)ncn2)c(C)c1	-7	0	1	52*
Cc1ccc(Cn2cnc3sc4c(c3c2=O)CCC4)c(C)c1	92*	0	0	.
C=C(C)CN(CC)c1nc(N)c2c(N)nc3c(c2c1C#N)CC(=O)N3C12CC3CC(CC(C3)C1)C2	-9	0	2	55*

Assay outcomes: PubChem, several laboratories
